Values without a mark were called inactive. Records with an inconclusive call do not appear. The source made the active and inactive calls. Unless noted, calls follow the shape of the full dose curve.

A short description of assay [1]: Nuclear factor erythroid 2-related factor 2/antioxidant responsive element (Nrf2/ARE) small molecule agonists: qHTS cell viability counter screen in human keratinocytes (AID 1919968; active = well fitted curve in the direction sought with a large enough effect in the repeat runs; an effect the other way counts as inactive or inconclusive; also: nearly all actives have a fitted effect of over 55% in size; also: potency is read from the fitted curve at half-maximal effect). In a few lines:
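Stably transfected HaCaT (KeratinoSens), 1,500/well. Test agents in DMSO were applied for 23 h, 37 C/5% CO2. CellTiter-Fluor was incubated 1 h before the fluorescence read.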
A general note: Quantitative high-throughput screening tests each substance at several concentrations.

Assay [2] in a line: Nuclear factor erythroid 2-related factor 2/antioxidant responsive element (Nrf2/ARE) small molecule agonists: luciferase reporter gene qHTS assay in human keratinocytes (AID 1919969). Also: nearly all actives have a fitted effect of over 35% in size. Also: potency is read from the fitted curve at half-maximal effect. For orientation: A reporter such as luciferase makes a cellular process visible.
The target in assay [3] is Gonadotropin-releasing hormone receptor (Homo sapiens) (UniProt P30968). Nature of the assay: Human gonadotropin-releasing hormone receptor (GnRHR) small molecule agonists, calcium flux assay in GnRHR-HEK293 cells (AID 1920063). Also: nearly all actives have a fitted effect of over 35% in size. In a few lines:
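Stable human GnRHR HEK293 line. 18 h plating, then calcium dye for 1 h at 37 C. Agonist-mode compound addition from DMSO stocks; fluorescence monitored 3 min.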

Assay [4] has as its target KiSS-1 receptor (Homo sapiens) (UniProt Q969F8). Nature of the assay: Human kisspeptin (KISS1R) small molecule agonists, calcium flux assay in KISS1R-HEK293 cells (AID 1920064; active = well fitted curve in the direction sought with a large enough effect in the repeat runs; an effect the other way counts as inactive or inconclusive). In a few lines: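 After overnight (18 h) culture at 37 C/5% CO2, human KISS1R-HEK293 cells received calcium dye for 1 h, then test compound; emission at 540 nm (excitation 480 nm) was tracked for 3 min.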
On the technique in general: Calcium assays in cells follow changes in intracellular calcium, usually with a dye or a luminescent sensor.

Assay [5] is described as follows: G protein-coupled receptor (GPCR) small molecule agonists, calcium flux assay: HEK293 wild type cell line counter screen (AID 1920065). In a few lines:
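Following 18 h incubation at 37 C/5% CO2, plates got calcium dye for 1 h; compounds, ATP or DMSO were then pinned in and fluorescence followed kinetically (480/540 nm).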

The nature of assay [6]: p53 small molecule agonists, cell-based qHTS assay with human liver microsomes (AID 1963577).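 Also: p53 response element beta-lactamase reporter cells with liver microsomes plus NADPH.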 The method, boiled down: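 Reporter activation was measured by LiveBLAzer fluorescence intensity in p53RE-bla cells, which had been exposed to compounds for 16 h at 37 C alongside 0.5 mg/mL human liver microsomes and 0.5 mg/mL NADPH (final concentrations).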
Assay [7] can be described thus: p53 small molecule agonists, cell-based qHTS assay with rat liver microsomes (AID 1963578). In a few lines: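 Compound in DMSO added to p53RE-bla cells 5 h post-plating; rat microsomes/NADPH 0.5 mg/mL final; 16 h, 37 C; LiveBLAzer 2 h RT.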
Assay [8] can be described thus: p53 small molecule agonists, cell-based qHTS assay with rat liver microsomes: qHTS cell viability counter screen (AID 1963580). Also: nearly all actives have a fitted effect of over 45% in size. The method, boiled down:
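Luminescent ATP readout (CellTiter-Glo, 30 min at room temperature) reports viability of p53RE-bla HCT-116 cells after 16 h at 37 C with test compounds under metabolic activation by rat liver microsomes and NADPH at 0.5 mg/mL final each.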

Assay [9] can be described thus: p53 small molecule agonists, cell-based qHTS assay: qHTS cell viability counter screen (AID 1963581). Also: nearly all actives have a fitted effect of over 45% in size. In a few lines: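 qHTS counter screen: 16 h compound exposure at 37 C of p53RE-bla HCT-116 cells (4,000 per well, seeded 5 h prior), cell viability by ATP luminescence.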
Assay [10] deals with 5-hydroxytryptamine receptor 2A (Homo sapiens) (UniProt P28223). Nature of the assay: 5-hydroxytryptamine receptor 2A (HTR2A) small molecule antagonists, cell-based qHTS assay (AID 1963586). Also: nearly all actives have a fitted effect of over 45% in size. In a few lines: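 CHO cells stably expressing human HTR2A were plated for 18 h at 37 C, then loaded with calcium dye for 1 h. Compounds were preincubated 5 min at room temperature before DOI (4 nM solution) was added. Kinetic fluorescence was read for 3 min.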
Sequence of 5-hydroxytryptamine receptor 2A (Homo sapiens) (P28223 whole entry, looked up): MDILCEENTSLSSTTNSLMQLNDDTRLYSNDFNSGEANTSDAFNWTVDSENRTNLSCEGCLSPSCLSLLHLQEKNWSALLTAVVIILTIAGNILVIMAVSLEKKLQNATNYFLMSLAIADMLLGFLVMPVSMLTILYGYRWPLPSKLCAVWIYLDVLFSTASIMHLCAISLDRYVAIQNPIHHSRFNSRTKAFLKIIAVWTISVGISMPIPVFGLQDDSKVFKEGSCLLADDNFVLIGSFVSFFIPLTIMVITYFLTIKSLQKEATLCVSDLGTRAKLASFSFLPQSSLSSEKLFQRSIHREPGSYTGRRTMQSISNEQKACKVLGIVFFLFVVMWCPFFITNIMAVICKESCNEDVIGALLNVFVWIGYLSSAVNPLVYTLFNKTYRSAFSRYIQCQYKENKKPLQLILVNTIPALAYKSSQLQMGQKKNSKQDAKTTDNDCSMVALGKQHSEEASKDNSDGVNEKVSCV

Assay [11] deals with Muscarinic acetylcholine receptor M1 (Homo sapiens) (UniProt P11229). Nature of the assay: Cholinergic receptor muscarinic 1 (CHRM1) small molecule antagonists, cell-based qHTS assay (AID 1963588). Also: nearly all actives have a fitted effect of over 40% in size. The method, boiled down:
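Compounds were tested at 15 concentrations in three independent runs. Dye-loaded CHRM1-CHO cells were exposed 5 min at room temperature before stimulation by acetylcholine added at 50nM. Intracellular calcium was read kinetically on FDSS for 3 min.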

Assay [12] has the same target. Nature of the assay: Cholinergic receptor muscarinic 1 (CHRM1) small molecule agonists, cell-based qHTS assay (AID 1963589). Also: nearly all actives have a fitted effect of over 35% in size. The method, boiled down:
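Kinetic fluorescence (1 s intervals) of calcium-sensitive dye in human M1 CHO cells after compound addition; cells pre-incubated 18 h at 37 C/5% CO2 and dye-loaded 1 h.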

The nature of assay [13]: cAMP Responsive Elements (CRE) small molecule agonists, cell-based qHTS assay (AID 1963590). The method, boiled down:
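Test agents in DMSO were incubated 3 h at 37 C/5% CO2 with CRE-bla HEK 293T cells seeded 18 h earlier; LiveBLAzer B/G FRET substrate was added and read after 2 h at room temperature.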

Assay [14] is described as follows: cAMP Responsive Elements (CRE) small molecule antagonists, cell-based qHTS assay (AID 1963591; active = well fitted inhibition curve with a large enough effect in the signal ratio in the repeat runs, not every such curve was filed as active; the % refers to the signal ratio). In a few lines: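 Reporter line CRE-bla HEK 293T in dialyzed-FBS DMEM; cells preincubated 18 h, treated 3 h with compound plus NKH477 (0.25 uM final); LiveBLAzer FRET, 2 h RT.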
Assay [15] has as its target Beta-2 adrenergic receptor (Homo sapiens) (UniProt P07550). Nature of the assay: Adrenergic beta2 receptor (ADRB2) small molecule antagonists, cell-based qHTS assay (AID 1963592). Also: series mostly up to about 92 µM; nearly all actives have a fitted effect of over 50% in size. The method, boiled down: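 Assay format: CHO-ADRB2 cells, 18-20hr seeding at 37C/5% CO2, then compound plus 1nM isoproterenol agonist mix for 0.5hr RT. Homogeneous time-resolved fluorescence cAMP detection after 1hr, expressed as 665/615 nm ratio.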

Assay [16] deals with D(2) dopamine receptor (Homo sapiens) (UniProt P14416). Nature of the assay: Dopamine D2 receptor (DRD2) small molecule agonists, cell-based qHTS assay (AID 1963594). Also: nearly all actives have a fitted effect of over 35% in size. The method, boiled down:
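HEK293 cells stably expressing DRD2 were cultured 24 h at 37 C, then given Ro20-1724 (0.1 mM final) and compounds for 10 min at room temperature. NKH477 (200nM) was then added for 30 min. cAMP was read by HTRF.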

Assay [17] has the same target. Nature of the assay: Dopamine D2 receptor (DRD2) small molecule antagonists, cell-based qHTS assay (AID 1963595; active = well fitted inhibition curve with a large enough effect in the signal ratio in the repeat runs, with a control signal flat; the % refers to the signal ratio). In a few lines:
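Antagonism was scored as restored cAMP in HEK293-DRD2 cells. These cells were stimulated with 200 nM NKH477 and 12 nM quinpirole for 30 min at room temperature, in the presence of 0.1 mM Ro20-1724.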

A short description of assay [18]: p53 small molecule agonists, cell-based qHTS assay (AID 1963582; active = well fitted activation curve with a large enough effect in the signal ratio in the repeat runs, not every such curve was filed as active; the % refers to the signal ratio). In a few lines:
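Measured: fluorescence from cleaved LiveBLAzer substrate. System: p53RE-bla cells, 16 h compound treatment at 37 C, 2 h substrate step at room temperature.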

Assay [19] has as its target 5-hydroxytryptamine receptor 2A (Homo sapiens) (UniProt P28223). Nature of the assay: 5-hydroxytryptamine receptor 2A (HTR2A) small molecule agonists, cell-based qHTS assay (AID 1963587). Also: nearly all actives have a fitted effect of over 30% in size. The method, boiled down:
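HTR2A-CHO cells, plated 18 h at 37 C/5% CO2, dye-loaded 1 h at 37 C; compounds in DMSO added by pin tool (agonist mode). Intracellular calcium flux read as kinetic fluorescence on FDSS over 2 min at 1 s intervals.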

The target in assay [20] is Beta-2 adrenergic receptor (Homo sapiens) (UniProt P07550). Nature of the assay: Adrenergic beta2 receptor (ADRB2) small molecule agonists, cell-based qHTS assay (AID 1963593).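 Also: CHO cells stably overexpressing human ADRB2.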 In a few lines:
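CHO cells stably over-expressing ADRB2 were plated overnight at 37C, then dosed with compounds plus a stimulation mix containing 100uM IBMX and 25uM Ro-20-1724 for 0.5hr at room temperature. cAMP was measured by HTRF competition, 1hr.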

Sequence of D(2) dopamine receptor (Homo sapiens) (P14416 whole entry, looked up): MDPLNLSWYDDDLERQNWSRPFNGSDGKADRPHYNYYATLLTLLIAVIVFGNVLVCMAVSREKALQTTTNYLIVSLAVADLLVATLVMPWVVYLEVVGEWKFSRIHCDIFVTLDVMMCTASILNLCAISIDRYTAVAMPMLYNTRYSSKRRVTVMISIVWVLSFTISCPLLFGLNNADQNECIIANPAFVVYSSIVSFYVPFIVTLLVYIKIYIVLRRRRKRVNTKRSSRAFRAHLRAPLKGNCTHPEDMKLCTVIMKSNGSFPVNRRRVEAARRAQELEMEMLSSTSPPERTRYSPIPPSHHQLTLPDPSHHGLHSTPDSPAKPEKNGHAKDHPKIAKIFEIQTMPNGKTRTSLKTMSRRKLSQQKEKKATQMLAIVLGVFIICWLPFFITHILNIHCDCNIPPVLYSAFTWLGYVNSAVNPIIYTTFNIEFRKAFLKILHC
Sequence of Muscarinic acetylcholine receptor M1 (Homo sapiens) (P11229 whole entry, looked up): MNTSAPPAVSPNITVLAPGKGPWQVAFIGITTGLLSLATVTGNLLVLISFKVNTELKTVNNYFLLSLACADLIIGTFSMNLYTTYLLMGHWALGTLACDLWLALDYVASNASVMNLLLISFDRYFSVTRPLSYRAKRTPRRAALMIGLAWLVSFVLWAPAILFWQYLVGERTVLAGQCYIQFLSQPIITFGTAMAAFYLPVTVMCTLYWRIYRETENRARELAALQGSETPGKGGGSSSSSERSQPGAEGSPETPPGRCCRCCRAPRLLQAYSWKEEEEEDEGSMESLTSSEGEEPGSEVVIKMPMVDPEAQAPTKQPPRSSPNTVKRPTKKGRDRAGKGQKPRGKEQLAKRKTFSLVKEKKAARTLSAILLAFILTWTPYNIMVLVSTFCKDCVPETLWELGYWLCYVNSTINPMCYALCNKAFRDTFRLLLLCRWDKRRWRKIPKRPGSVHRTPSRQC
Sequence of Beta-2 adrenergic receptor (Homo sapiens) (P07550 whole entry, looked up): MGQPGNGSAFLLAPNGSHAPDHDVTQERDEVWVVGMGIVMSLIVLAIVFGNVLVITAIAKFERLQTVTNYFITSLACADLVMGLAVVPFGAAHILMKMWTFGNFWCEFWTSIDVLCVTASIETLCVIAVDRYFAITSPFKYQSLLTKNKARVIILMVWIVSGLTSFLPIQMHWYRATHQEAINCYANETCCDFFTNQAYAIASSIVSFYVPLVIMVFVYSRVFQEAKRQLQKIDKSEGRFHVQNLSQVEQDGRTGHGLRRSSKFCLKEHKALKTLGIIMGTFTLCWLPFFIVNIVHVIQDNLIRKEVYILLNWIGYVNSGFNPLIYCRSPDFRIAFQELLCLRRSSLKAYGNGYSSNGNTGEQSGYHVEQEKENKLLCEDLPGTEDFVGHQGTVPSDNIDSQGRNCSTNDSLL
Sequence of KiSS-1 receptor (Homo sapiens) (Q969F8 whole entry, looked up): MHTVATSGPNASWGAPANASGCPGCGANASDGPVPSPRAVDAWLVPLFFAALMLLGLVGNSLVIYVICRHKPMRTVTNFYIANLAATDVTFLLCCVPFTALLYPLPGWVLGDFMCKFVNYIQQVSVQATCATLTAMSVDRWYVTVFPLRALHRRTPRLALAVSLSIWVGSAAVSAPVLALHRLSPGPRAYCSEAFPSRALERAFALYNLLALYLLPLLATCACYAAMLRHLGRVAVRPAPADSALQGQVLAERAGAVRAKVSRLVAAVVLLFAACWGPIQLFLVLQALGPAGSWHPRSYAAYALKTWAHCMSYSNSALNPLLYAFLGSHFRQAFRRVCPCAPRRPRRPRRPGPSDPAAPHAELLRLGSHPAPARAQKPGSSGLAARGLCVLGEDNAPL
Sequence of Gonadotropin-releasing hormone receptor (Homo sapiens) (P30968 whole entry, looked up): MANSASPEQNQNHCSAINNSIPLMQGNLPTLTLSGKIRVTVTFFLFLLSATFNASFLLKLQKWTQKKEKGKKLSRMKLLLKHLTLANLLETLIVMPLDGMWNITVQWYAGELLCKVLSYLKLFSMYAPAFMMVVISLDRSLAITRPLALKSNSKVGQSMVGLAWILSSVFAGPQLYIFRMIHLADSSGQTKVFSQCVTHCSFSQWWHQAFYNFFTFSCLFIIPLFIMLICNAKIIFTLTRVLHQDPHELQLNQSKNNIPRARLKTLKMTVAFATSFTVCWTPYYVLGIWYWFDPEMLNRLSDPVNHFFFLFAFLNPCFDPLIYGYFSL

Turning to `OCC(F)(F)F`, the Potency result in [1], in assay [2], in assay [3], in assay [6], in assay [7] and in [8] was “inactive” throughout. The Potency result in assay [9], in [10], in assay [11], in [12], in assay [13] and in [14] was “inactive” in each case. Further, the Potency entry in assay [15], in assay [16] and in assay [17] was “inactive” each time. The result in [4] and in assay [5] was inactive.

`CN(C)CCN(C)CCN(C)C`: the Potency entry in assay [1], in assay [2], in assay [3], in assay [6], in assay [7] and in [9] was “inactive” each time. Moreover, the Potency result in assay [18], in assay [19], in assay [11], in assay [12], in assay [13] and in [14] was “inactive” in each case. Moreover, the Potency entry in [15], in assay [16] and in [17] was “inactive” throughout. Besides, the outcome in assay [4] and in assay [5] was inactive.

With `CC(C)CCCC(C)NCCC(C)C` (centres undefined), the Potency result in [1], in assay [2], in assay [3], in assay [6], in [7] and in assay [8] was “inactive” each time. Also, the Potency entry in assay [9], in [10], in assay [11], in assay [12], in [13] and in [14] was “inactive” in each case. Moreover, the Potency result in assay [15], in assay [16] and in [17] was “inactive” in each case. Besides, the result in assay [4] and in assay [5] was inactive.

As for `Cc1nc2ccccc2n1Cc1ccc(Cl)cc1`, the Potency in assay [1] is 1.68 µM (active). For the same molecule, the Potency entry in assay [2], in [3], in [6], in assay [7], in [8] and in assay [19] was “inactive” throughout. Besides, the Potency result in assay [11], in assay [12], in assay [14], in assay [15], in assay [20] and in [17] was “inactive” throughout. The outcome in assay [4] and in [5] was inactive.

With `CC(C)c1ccc2sc3ccccc3c(=O)c2c1`, the Potency result in assay [1], in assay [3], in assay [6], in assay [7], in assay [9] and in assay [18] was “inactive” throughout. Besides, the Potency entry in assay [10], in [19], in assay [11], in [12], in [15] and in assay [16] was “inactive” throughout. For the same molecule, the Potency in assay [2] was 68.6 µM (active). The result in [4] and in assay [5] was inactive.

In the case of `Cc1ccc2c(Cl)cc(Cl)c(O)c2n1`, the Potency entry in assay [1], in assay [2], in [3], in assay [6], in assay [7] and in assay [9] was “inactive” in each case. Besides, the Potency entry in [18], in assay [19], in assay [11], in assay [12], in [14] and in assay [15] was “inactive” each time. Also, the Potency result in [16] and in assay [17] was “inactive” each time. The result in assay [4] and in assay [5] was inactive.

`CCCCCCCCCC(=O)OCC`: the Potency result in assay [1], in [2], in assay [3], in assay [6], in [8] and in assay [9] was “inactive” in each case. For the same molecule, the Potency entry in [18], in assay [10], in assay [19], in [11], in assay [13] and in assay [14] was “inactive” in each case. The Potency result in assay [15], in [16] and in [17] was “inactive” throughout. Also, the outcome in assay [4] and in [5] was inactive.

Turning to `Cc1cc(N)c2cc(NC(=O)Nc3ccc4nc(C)cc(N)c4c3)ccc2n1`, the Potency result in assay [1], in [2], in assay [3], in [6], in [8] and in [9] was “inactive” in each case. Also, the Potency result in [18], in assay [10], in [11], in [12], in assay [13] and in [14] was “inactive” in each case. Moreover, the Potency result in assay [16] is “inactive”. The outcome in assay [4] and in assay [5] was inactive.

These data come from PubChem BioAssay (Tox21).
